Screening results from PubChem BioAssay.
Shown are actives, neighbours in structure and some others; about 9.7% of the full set was active somewhere.
M1 agonist: M1 muscarinic receptor agonism; CHO-M1 cells, Fluo-4 calcium fluorescence, agonist mode; stronger effect = higher value; B-score at 10 µM; 64,000 tested, 3% active; AID 626;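 active = fluorescence rise, raw or as B-score row- and column-corrected plate score, outside the 99.7% band of its plate's samples, either direction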
Fluor 339 460: intrinsic fluorescence of library compounds, ex339/em460 – biochemical, MLSMR library, data from DPM-DC assay, artefact control, profiling panel | compound autofluorescence, ex339/em460 nm, NADH buffer; stronger effect = higher value; 1 = no-compound wells, NADH background | fluorescence fold increase at 10 µM | 65,000 tested, 5.5% active | AID 709;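 active = at 10 µM, mean starting fluorescence two-fold or more over control wells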;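 note: signal is the first read of a kinetic run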
WNV NS2B-NS3 inh: inhibitors of West Nile virus NS2B-NS3 protease; P06935; WNV NS2B-NS3 protease, fluorogenic substrate Ex360/Em465; stronger effect = lower value; z-score (concentration not given with the values); 65,000 tested, 0.18% active; AID 577; in the data active = z-score below about -3
BAP1 inh: human BAP1 deubiquitinase inhibition | Q92560 | recombinant BAP1, Ub-AMC hydrolysis fluorescence kinetic; stronger effect = lower value | calls only at 20 µM | 72,000 tested, 0.48% active | AID 436;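 active = activity remaining at or below 50% of control, provided the compound also passes the data quality filters; inactive = the rest, including low values that fail the filters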
Target sequence (Q92560 whole entry, looked up): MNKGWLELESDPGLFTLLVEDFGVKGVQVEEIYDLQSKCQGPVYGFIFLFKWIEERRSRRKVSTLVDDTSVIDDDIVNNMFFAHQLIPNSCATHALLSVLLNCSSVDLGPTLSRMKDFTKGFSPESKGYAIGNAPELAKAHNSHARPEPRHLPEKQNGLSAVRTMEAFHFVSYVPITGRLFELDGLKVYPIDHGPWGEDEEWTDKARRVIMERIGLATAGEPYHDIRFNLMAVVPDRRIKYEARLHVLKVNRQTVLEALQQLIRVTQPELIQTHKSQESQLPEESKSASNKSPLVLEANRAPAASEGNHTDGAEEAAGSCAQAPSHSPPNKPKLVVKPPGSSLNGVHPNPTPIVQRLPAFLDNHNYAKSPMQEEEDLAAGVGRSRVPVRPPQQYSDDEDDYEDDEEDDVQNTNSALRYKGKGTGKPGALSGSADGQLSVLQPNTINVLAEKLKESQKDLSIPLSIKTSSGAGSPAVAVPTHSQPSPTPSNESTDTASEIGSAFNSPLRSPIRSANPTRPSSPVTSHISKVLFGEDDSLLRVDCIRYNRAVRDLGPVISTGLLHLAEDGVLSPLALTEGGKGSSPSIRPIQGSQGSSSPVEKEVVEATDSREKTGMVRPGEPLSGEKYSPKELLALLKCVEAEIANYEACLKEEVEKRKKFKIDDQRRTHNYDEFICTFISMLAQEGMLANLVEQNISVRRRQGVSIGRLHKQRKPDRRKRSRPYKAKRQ
A340 absorber: compounds absorbing at 340 nm; compound absorbance at 340 nm, fold over control; fold change at 10 µM; 65,000 tested, under 10 active; AID 708;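 active = at 10 µM dose, initial 340 nm absorbance at least 2 fold that of control wells; inactive = change under 2 fold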;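 note: initial absorbance extrapolated from kinetic A340 decline of NADH oxidation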
M1 antag: M1 muscarinic receptor (rat) antagonism. CHO-M1 cells, Fluo-4 calcium, ACh EC80 antagonist mode; stronger effect = lower value. P08482. B-score at 10 µM. AID 628. 64,000 tested, 3.4% active;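 active = calcium fluorescence response, raw or row-and-column corrected B-score, differing from the plate sample mean either way at a set confidence level, mostly lower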
M1 agonist conf: confirmation of rat M1 muscarinic receptor agonists. shares compounds with M1 agonist. 1,700 tested, 19% active. CHO-M1 cells, Fluo-4 calcium fluorescence, agonist mode; actives lie on both sides. fluorescence change (max-min) at 10 µM;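 active = fluorescence change differs from the solvent-only DMSO control mean at a set confidence level in both duplicate runs; inconclusive = differs from solvent-only control mean in just one of two runs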;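 note: an EC20 dose of acetylcholine follows compound addition during the same imaging run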
M4 agonist ctr: counter-screen for M1 agonists: activity at rat M4 receptor; 1,700 tested, 9% active; CHO M4/Gqi5 cells, Fluo-4 calcium fluorescence, agonist mode; actives lie on both sides; shares compounds with M1 agonist; fluorescence change (max-min) at 10 µM; AID 1741;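 active = fluorescence change differing from the plate's solvent-only control wells at 99.7% confidence in both duplicates, whether higher or lower; inconclusive = differs from solvent controls in only one of two duplicates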
Each line names hits and unclear results; the compound was inactive in the other large screens (follow-up assays come after a bar, where shown).

CC(C)c1nc2oc3c(NCC4CCCO4)ncnc3c2c2c1COC(C)(C)C2 (stereo not given)	M1 agonist 4.5, Fluor 339 460 3.8 | M1 agonist conf inactive | M4 agonist ctr inactive
N#Cc1c(-c2ccco2)nc(NCC2CCCO2)[nH]c1=O (stereo not given)	none
O=C(CCCc1nc(-c2ccc(Cl)cc2)no1)N1CCOCC1	M1 agonist -2.5 | M1 agonist conf inconclusive | M4 agonist ctr -90
CCOC(=O)CSc1nc2ccccc2c(=O)n1Cc1ccco1	none
CC(O)c1ccc(NC(=O)c2cnn3c2NC(c2ccco2)CC3C(F)(F)F)cc1 (stereo not given)	none (no result: M1 agonist, Fluor 339 460, WNV NS2B-NS3 inh, A340 absorber, M1 antag)
N=c1c(C(=O)NCc2ccco2)cc2c(=O)n3ccccc3nc2n1CCc1ccccc1	M1 agonist 9.6, Fluor 339 460 2.2 (not shown: BAP1 inh) | M1 agonist conf inactive | M4 agonist ctr inactive
COc1ccc(C)cc1Nc1n[nH]c(C)c1[N+](=O)[O-]	none (no result: M1 agonist, Fluor 339 460, WNV NS2B-NS3 inh, A340 absorber, M1 antag)
COc1ccc(-c2noc(CCC(=O)Nc3ccc4c(c3)OCCO4)n2)cc1	M1 agonist 3.7, M1 antag -2 | M1 agonist conf inactive | M4 agonist ctr inactive
CCOC(=O)C1CCCN(CCC(=O)Nc2ccc3c(c2)CCC3)C1 (stereo not given)	M1 agonist 16, M1 antag -3.6 | M1 agonist conf 150 | M4 agonist ctr inactive
Cc1nc2cc(N=Cc3ccccc3[N+](=O)[O-])ccc2n1C	none (no result: M1 agonist, Fluor 339 460, WNV NS2B-NS3 inh, A340 absorber, M1 antag)
CCOc1ccc(NC(=O)CC2CC(C)(C)OC2=O)cc1 (stereo not given)	M1 agonist 12 | M1 agonist conf inactive | M4 agonist ctr inconclusive
O=C(Nc1cccc(S(=O)(=O)c2cccc(NC(=O)C3CC3)c2)c1)C1CC1	M1 agonist 2.8 | M1 agonist conf inactive | M4 agonist ctr inactive
CCOC(=O)N1CCN(C(=O)c2ccc3nc(C)sc3c2)CC1	none
Cc1ccc(N2CC(C(=O)Nc3ccccn3)CC2=O)cc1 (stereo not given)	M1 agonist 4.6 | M1 agonist conf inconclusive | M4 agonist ctr inactive
Cc1ccc(S(=O)(=O)C(C#N)c2nc3ccccc3nc2N2CCCCC2)cc1 (stereo not given)	none
CC(C)C(=O)Nc1c2c(nc3c1CCC3)CCCC2	none
O=C(Nc1ccccc1[N+](=O)[O-])c1cccc(S(=O)(=O)N2CCc3ccccc32)c1	none (no result: M1 agonist, Fluor 339 460, WNV NS2B-NS3 inh, A340 absorber, M1 antag)
CCOC(=O)C1=C2SCCN2C(=O)C(C#N)C1(C)C (stereo not given)	M1 agonist 3.5 (no result: BAP1 inh) | M1 agonist conf inactive | M4 agonist ctr inactive
CC1CCCCC1NC(=O)CSc1nnc(CN2CCOCC2)n1C (stereo not given)	M1 agonist 13 | M1 agonist conf inactive | M4 agonist ctr inactive
Oc1cccc(Oc2ccccc2)c1	none (no result: M1 agonist, Fluor 339 460, WNV NS2B-NS3 inh, A340 absorber, M1 antag)
O=C(NCC(=O)N(Cc1cccs1)C(C(=O)NC1CCCC1)c1ccco1)c1cccs1 (stereo not given)	M1 agonist 3.2 | M1 agonist conf inactive | M4 agonist ctr inconclusive
CCOC(=O)c1c(NC(=O)c2ccccc2F)sc(C(C)=O)c1C	none (no result: M1 agonist, Fluor 339 460, WNV NS2B-NS3 inh, A340 absorber, M1 antag)
Cc1cc(C)nc(SCC(=O)N2c3ccccc3Sc3ccc(C(F)(F)F)cc32)n1	none (no result: M1 agonist, Fluor 339 460, WNV NS2B-NS3 inh, A340 absorber, M1 antag)
O=C(c1ccc(Cn2c(=O)[nH]c3ccccc3c2=O)cc1)N1CCN(c2ccccn2)CC1	M1 agonist 3.8 | M1 agonist conf inactive | M4 agonist ctr inactive
CCOC(=O)N1CCN(C(=O)CSc2nc3ccccc3c(=O)n2-c2ccccc2)CC1	M1 agonist 3.8 | M1 agonist conf inconclusive | M4 agonist ctr inconclusive
CCOC(=O)c1cnc2c(Cl)cc(Cl)cc2c1NCCOCCO	none
COc1cc2nc3c4ccccc4n(CCC(C)C)c3nc2cc1OC	none (no result: M1 agonist, Fluor 339 460, WNV NS2B-NS3 inh, A340 absorber, M1 antag)
CCCCC(=O)Nc1ccc(C(=O)NCc2ccncc2)cc1	M1 agonist 19 | M1 agonist conf inconclusive | M4 agonist ctr inactive
CCCCCc1c(C)nc(N2CCc3ccccc3C2)[nH]c1=O	none
COC(=O)C(C)n1cnc2c(cnn2-c2ccc(Cl)cc2)c1=O (stereo not given)	M1 agonist 4.6 | M1 agonist conf inactive | M4 agonist ctr inactive
COc1cccc(-c2ccc(-c3noc(-c4ccccc4F)n3)c(OC)n2)c1	M1 agonist 15, Fluor 339 460 3.8 | M1 agonist conf inactive | M4 agonist ctr inactive
